Laboratory results from article PMC6212790, “How bacterial xenogeneic silencer rok distinguishes foreign from self DNA in its resident genome”.
Over roughly 33,000 sequences, “e-score” has its median near -0.038; the highest 2% begin near 0.33. Only a selection was taken, and the highest values are over-represented in it overall.

These sequences were tested against T1, GST-Rok-C97-191 (Bacillus subtilis subsp. subtilis str. …, UniProt O34857 97-191) (assay: protein binding microarray; Rok is a gene silencer of Bacillus subtilis; high values mean tight binding). Settings: protein: recombinant; tags: GST (pTH5325, pDEST15-Magic modified); dsDNA, one strand shown.
T1 sequence: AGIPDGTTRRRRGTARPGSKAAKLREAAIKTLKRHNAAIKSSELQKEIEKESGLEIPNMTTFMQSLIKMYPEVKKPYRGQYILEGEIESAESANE
Summary of the method: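 Each has a 25-mer constant primer and a 35-mer variable part from a de Bruijn sequence of order 10, covering every non-palindromic 8-mer at least 32 times (palindromic 16). Preference for each 8-mer is given as a rank-based, unitless enrichment score (E-score). Its range runs from 0.5 (most favored) to −0.5 (most disfavored).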

Sequence	binding signal [E-score]
TAATTATA	0.386
GAGGTAGA	0.334
ACTTGTTC	0.195
ACCTCCCG	-0.064
GGGTAGCA	-0.148
ATCTATAA	0.355
CTAGCTAA	0.127
ATGTCCAC	-0.0386
ACTGCCCT	-0.164
CTTTTTTA	-0.151
ATAGTTTG	0.366
AACTACAT	0.364
GCTATGTA	0.226
GCATGTAC	0.163
CCTAATCA	0.011
CACTAGTG	-0.0787
ATACCTAG	0.253
ACATACTA	0.305
ATAAATAT	0.369
CCTACTAC	0.343
AACCTATA	0.183
GTACAGTA	0.283
AGTAGTAT	0.368
TCTAGAAA	0.205
GTCTACGA	-0.0769

Sequence	binding signal [E-score]
ATATGTAC	0.309
GCTTCACA	-0.0519
GGCGAAGA	-0.0389
AGGGAAAC	-0.0931
CAATGACG	-0.168
ATAATCTA	0.289
ACCTACTA	0.343
GTAACTGA	0.203
GTTCCTGA	-0.0326
ATCTGTAC	0.0594
AAATTTGA	0.0368
AGAAGCTC	-0.0476
ATCAGCTA	0.165
AACAGCTC	0.087
AACTATCT	0.294
GAAAGTAC	0.35
CTTCGAAC	-0.152
CCTTATTA	0.0213
CACTAATC	0.1
AACCGATA	0.108
GATACATA	0.377
AATTGCTA	0.328
GCGAGACC	-0.114
ATAATTCA	0.245
CATATATC	0.279

Sequence	binding signal [E-score]
ACAGAGAG	-0.125
TATATTAA	0.387
ATAATTAG	0.354
ATTAACTC	0.124
CCTAGGTA	0.144
CGAACTAG	0.299
CGATGTCA	-0.131
AATATGTG	0.199
CGATCTAA	-0.0333
ACTAGCTA	0.397
CACTATTA	0.202
GTCTATCA	-0.0797
ATTACCTC	0.136
AGTAGCTC	0.14
GATAGTTA	0.373
AATCTAAC	0.199
AATTTCTC	0.198
GAAATTAA	0.278
CTAAACTC	0.0554
AAAACTAC	0.433
AAATTATT	0.296
ATGTAAAC	0.031
CTACTAGA	0.293
CATAAAGC	-0.119
GTACCACA	0.0685

Sequence	binding signal [E-score]
GCTAACTA	0.324
ATTAGGGC	-0.073
CAAACGCC	-0.166
CATAGTAG	0.195
ATATTGTG	0.214
GCGACCCA	0.134
AAGGAAGC	-0.125
GAGTCCTA	-0.119
GAAGCCGA	-0.0818
CAAAGAAC	0.232
TAAATTTA	0.405
ACCTAAAA	0.295
AACATCAT	0.00751
CCATGCTA	0.153
AATCTACT	0.43
AATCGTGA	-0.118
AAAAGTAG	0.344
ACACTACC	-0.0628
GGTACTAC	0.233
ACGAACTC	-0.0425
GCCCATTA	-0.125
AGTAGGTC	0.159
ACAATATA	0.354
CATTCTAC	0.384
GTTATTAA	0.22

Sequence	binding signal [E-score]
AAGGACTG	-0.0637
AATCTATG	0.135
CACCTATA	0.223
AACTAGCT	0.342
TAATTCTA	0.331
GTCTATTA	0.0713
GTCGGAAC	0.0505
CTATTACC	0.312
ATTTACTC	0.234
CGGTAAAA	0.242
AAGATATC	0.2
CCAGAAAG	-0.066
AGTGGTAG	0.378
ATTTCGCG	0.158
ATAAATAA	0.269
ACTATCGA	0.348
AAAGGTAG	0.316
ATGTACTA	0.376
GCGCTCTA	0.0916
ATTAATTC	0.147
AGTACGAG	0.125
AAGTAGTC	0.226
AAATCTTC	0.0559
ACCTTCGG	-0.173
AGTCTTGC	0.0754

Sequence	binding signal [E-score]
AGTACAAG	0.247
AGCGTACC	-0.188
CTAGTATC	0.111
AAATTTGG	0.0224
AATAGTAA	0.338
CTATTATA	0.329
ATTATCTG	0.203
ATATAGTG	0.253
TAAGGCAA	0.0603
CTAGAGAC	0.0353
ATGCGGCG	-0.186
TAATTACA	0.396
CGAGCCTA	-0.0633
ATAGTTGA	0.215
CACATTAG	0.175
GATTCTAA	0.086
AGCCATTG	-0.0954
CAGATATA	0.195
GACAAGGC	-0.188
GTACTAAA	0.329
AAAAGCAA	0.148
CAATGAAA	-0.098
AGAATCTA	0.322
AGTAGAGA	0.206
GACAGACA	-0.102

Sequence	binding signal [E-score]
ACATCCGA	-0.00901
GTGTACAA	0.213
CAGGTCAA	-0.108
AGTTCTAT	0.242
CGATGACC	-0.125
CCACTATC	0.0612
CTGTACCA	-0.0649
ACTAGAGA	0.118
TACTACTA	0.44
CAAATCTC	0.0537
CGAGTAGC	-0.0476
CTAGATAC	0.204
AGCATAAA	0.179
CGTAGTAC	0.186
CTAAACTA	0.386
CAACTAGA	0.255
GACCGGAA	-0.0227
AGCTCGGG	-0.116
ATCTACCG	0.394
AAAGATAA	0.33
GGAACTAC	0.254
CATCTACC	0.222
CCGTTGGA	-0.177
GATTTCAA	0.0221
